Experimental findings from PubChem BioAssay are described below.

The source made the active and inactive calls. Unless noted, the rule behind the calls is not given here.

The test system of assay [1] is XIP peptide (Xip251-270) binding. The assay is described as follows: small-molecule binders of XIP peptide, primary screen, biochemical, small-molecule microarray, fluorescence 635/667 nm, 0.1 µg/mL protein (AID 1182). The following applies: fluorescent protein binding, 635 nm, higher = more signal, called active from +8 up or from −8 down.
In assay [2] the test system is XIP peptide (Xip251-270). The assay is described as follows: small-molecule binders of XIP peptide, primary screen, biochemical, small-molecule microarray, fluorescence 635/667 nm, 0.5 µg/mL protein (AID 1183). The following applies: small-molecule microarray binding, fluorescence 635 nm; higher = more signal.
Assay [3] in a line: Plasmodium falciparum growth inhibition, primary screen, strain 3D7, DAPI fluorescence, 100 nL (AID 1184).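 Note: parasites grown inside human red blood cells in medium with human serum.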 The following applies: P. falciparum 3D7 growth, 3 d, higher = more signal.
For assay [4], the target named is Homeobox protein Hox-A13 (Mus musculus) (UniProt Q62424). The assay is described as follows: inhibitors of HoxA13-DNA binding, primary screen, biochemical, fluorescence polarization, labeled oligonucleotide (AID 1185). The following applies: 15 min, higher = more signal, called active from +8 up or from −8 down. A general note: Polarisation of emitted light reports the rotation of a fluorescent probe.

A short description of assay [5]: inhibitors of hydroxyurea-induced Chk1 phosphorylation, primary screen, imaging, HeLa, phospho-Chk1 antibody, percent positive cells (AID 1186). The following applies: hydroxyurea-induced phospho-Chk1 immunofluorescence imaging, higher = more signal.
Assay [6] can be described thus: inhibitors of hydroxyurea-induced Chk1 phosphorylation, primary screen, imaging, HeLa, phospho-Chk1 nuclear intensity (AID 1187). The following applies: hydroxyurea-induced phospho-Chk1 immunofluorescence imaging, higher = more signal.

Chain of Homeobox protein Hox-A13 (Mus musculus) (Q62424 whole entry, looked up): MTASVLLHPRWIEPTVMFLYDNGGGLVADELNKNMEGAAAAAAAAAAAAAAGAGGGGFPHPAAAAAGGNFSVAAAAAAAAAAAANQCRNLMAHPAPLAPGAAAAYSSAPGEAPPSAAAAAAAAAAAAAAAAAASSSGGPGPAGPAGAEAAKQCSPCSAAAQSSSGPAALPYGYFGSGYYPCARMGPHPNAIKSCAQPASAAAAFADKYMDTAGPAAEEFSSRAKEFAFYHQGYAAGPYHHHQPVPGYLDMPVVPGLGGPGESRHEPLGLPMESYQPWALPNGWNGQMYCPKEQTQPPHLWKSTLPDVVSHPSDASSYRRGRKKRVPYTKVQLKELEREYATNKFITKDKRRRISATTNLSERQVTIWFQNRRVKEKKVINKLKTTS

For `C=C(C)[C@@H]1CC=C(C(O)C2C=CC3C(=O)N(c4ccccc4)C(=O)C3N2Nc2ccc(C#N)cc2)CC1` (some centres undefined), the composite z-score was 0.476 (inactive) in assay [1] and 0.642 in assay [2]. Moreover, the z-score in assay [3] was 0.807; in assay [4], 1.21 (inactive); in assay [5] it was -0.169 (inactive); in assay [6], 0.008 (inactive).

As for `COCCOC(=O)N1C(=O)[C@@]2(c3cc(C#Cc4ccc(OC)cc4)ccc31)[C@H](C(=O)NC[C@H](O)c1ccccc1)[C@H]1C(=O)O[C@H](c3ccccc3)[C@H](c3ccccc3)N1[C@@H]2c1ccc(OCCO)cc1`, the composite z-score in assay [1] is 0.271 (inactive); in assay [2], 0.591. Also, the z-score is -2.17 in assay [3], 1.56 (inactive) in assay [4], 0.0092 (inactive) in assay [5] and 0.117 (inactive) in assay [6].

As for `CC(C)C(CO)N1C(=O)[C@@H]2[C@H]3C(=O)OCC=C[C@H]3OC23C=CCN(C(C)(C)C)C(=O)[C@@H]13` (some centres undefined), the values for the composite z-score in assay [1] and in assay [2] were 0.0887 (inactive) and 0.37, respectively. The z-score is -0.217 in assay [3], -4.25 (inactive) in assay [4], 0.337 (inactive) in assay [5] and -0.418 (inactive) in assay [6].

Consider `NCCCCCNC(=O)[C@@H]1C[C@@H]2C(=O)N3CCC[C@H]3C(=O)N2[C@@H]1c1ccc(O)cc1`, for which the composite z-score in assay [1] is 0.0353 (inactive); in assay [2] it was 0.0129. Also, the z-score in assay [3] is 0.0766; in assay [4], -1.74 (inactive); in assay [5], 0.299 (inactive); in assay [6], 0.235 (inactive).

Take `CCOC(=O)C[C@H]1[C@H](OC(=O)c2ccc(-c3ccccc3)cc2)[C@@H](NC(=O)CC(C)C)c2cc(OCCCO)ccc2N1C(=O)c1ccccc1`: the figures for the composite z-score in assay [1] and in assay [2] were 0.22 (inactive) and -0.0545, respectively. In addition, the z-score was -0.419 in assay [3], -3.33 (inactive) in assay [4], -0.228 (inactive) in assay [5] and -0.0761 (inactive) in assay [6].

For the compound `COc1ccc([Si](C)(C)[C@@H]2[C@@H](CCn3cc([C@H](O)c4ccccc4)nn3)O[C@]3(C(=O)N(Cc4cccc(N5C(=O)c6cccc7cccc5c67)c4)c4ccccc43)[C@H]2C)cc1`, the composite z-score is 0.368 (inactive) in assay [1] and 0.45 in assay [2]. For the same compound, the z-score in assay [3] was -2.38; in assay [4] it was -1.19 (inactive); in assay [5], -0.779 (inactive); in assay [6] it was -1.33 (inactive).

With `CCCC=C(CCC)[C@@H](NS(=O)(=O)c1cccc2cccnc12)c1ccc(-c2ccccc2)cc1`, the composite z-score in assay [1] is -0.356 (inactive); in assay [2], 0.604. The z-score was -0.831 in assay [3], -0.807 (inactive) in assay [4], 0.483 (inactive) in assay [5] and 0.309 (inactive) in assay [6].

On to `CC(=O)NCCCC[C@@H]1NC(=O)[C@H]2C[C@@H](C(=O)NCCCCCNC(=O)CS)[C@@H](c3cccc(OCCO)c3)N2C1=O`, for which the composite z-score in assay [1] was 4.01 (inactive); in assay [2], 0.854. In addition, the z-score in assay [3] was -0.559; in assay [4], -3.69 (inactive); in assay [5], 0.276 (inactive); in assay [6], 0.591 (inactive).

Turning to `C=C(C(=O)CC[C@H](OC(=O)c1ccccc1-c1ccccc1C(=O)O)c1ccccc1OCCO)C(C)C`, the results for the composite z-score in assay [1] and in assay [2] were -0.0286 (inactive) and 0.7, respectively. The z-score in assay [3] is -2.47; in assay [4] it was -5.13 (inactive); in assay [5] it was -0.126 (inactive); in assay [6], -0.0147 (inactive).

As for `O=C(O)[C@H]1C[C@H]2C(=O)N[C@@H](Cc3ccccc3)C(=O)N2[C@H]1c1cccc(OCCO)c1`, the composite z-score in assay [1] was -0.0627 (inactive); in assay [2], 0.152. Moreover, the z-score in assay [3] was -0.74; in assay [4], -1.74 (inactive); in assay [5], 0.464 (inactive); in assay [6] it was 0.48 (inactive).

In the case of `COc1ccc([Si](C)(C)[C@@H]2[C@@H](CC(=O)N3Cc4ccccc4C[C@H]3CO)O[C@]3(C(=O)N(c4ccccc4)c4ccccc43)[C@H]2C)cc1`, the figures for the composite z-score in assay [1] and in assay [2] were 3.93 (inactive) and 0.546, respectively. Besides, the z-score was -2.38 in assay [3], -4.85 (inactive) in assay [4], -0.0103 (inactive) in assay [5] and -0.192 (inactive) in assay [6].

In the case of `C=CCNC(=O)[C@H]1[C@@H]2C(=O)O[C@@H](c3ccccc3)[C@@H](c3ccccc3)N2[C@@H](c2ccc(O)cc2)[C@]12C(=O)N(C(=O)OCCOC)c1ccc(C#CCC(C(=O)OC)C(=O)OC)cc12`, the composite z-score in assay [1] was 2.8 (inactive); in assay [2], 0.761. Besides, the z-score is -2.07 in assay [3], -0.414 (inactive) in assay [4], -0.0546 (inactive) in assay [5] and -0.0093 (inactive) in assay [6].

Consider `COc1ccc(C#Cc2ccc3c(c2)[C@]2(C(=O)N3)[C@H](C(=O)N3CCCCCCC3)[C@H]3C(=O)O[C@H](c4ccccc4)[C@H](c4ccccc4)N3[C@@H]2c2ccc(O)cc2)cc1`, for which the composite z-score was 2.34 (inactive) in assay [1] and 0.755 in assay [2]. The z-score was -1.56 in assay [3], 0.625 (inactive) in assay [4], -0.25 (inactive) in assay [5] and -0.372 (inactive) in assay [6].

As for `CC1CC/C=C\[C@H]2OC34C=CCN(C(C)(C)C)C(=O)[C@H]3N(C(CO)C(C)C)C(=O)[C@@H]4C2C(=O)O1` (some centres undefined), the composite z-score was 1.27 (inactive) in assay [1] and -0.142 in assay [2]. Also, the z-score in assay [3] was -0.459; in assay [4], -5.73 (inactive); in assay [5] it was 0.015 (inactive); in assay [6], 0.277 (inactive).

For the compound `CC(C)CNC(=O)[C@@H]1c2ccccc2C(=O)N(C2CCCCC2)[C@H]1c1ccc(CO)cc1`, the composite z-score was 0.737 (inactive) in assay [1] and 0.652 in assay [2]. The z-score in assay [3] was -0.68; in assay [4], -2.05 (inactive); in assay [5] it was -0.411 (inactive); in assay [6], -0.339 (inactive).

`CCCNC(=O)[C@@]1(Sc2ccc(C)cc2)CC(=O)N(C(C)C)[C@@H]1c1ccc(CO)cc1I`: the composite z-score in assay [1] is 1.51 (inactive); in assay [2], -0.964. The z-score in assay [3] is -0.221; in assay [4], -3.48 (inactive); in assay [5], 0.366 (inactive); in assay [6], 0.197 (inactive).

Turning to `CC(C)[C@H]1NC(=O)[C@@]23C(=O)N[C@@H](Cc4ccccc4)C2[C@H](C)[C@@]2(C)O[C@H]2C3/C=C/C/C=C\CNC(=O)[C@H](Cc2ccccc2)NC1=O` (some centres undefined), the composite z-score in assay [1] is 0.21 (inactive); in assay [2] it was 0.763. Further, the z-score in assay [3] is -2.45; in assay [4] it was -5.69 (inactive); in assay [5], 0.174 (inactive); in assay [6], 0.5 (inactive).

As to `COC(=O)C1N=C(c2ccc(OCCCO)cc2)N(c2ccccc2)O1` (centres undefined), the composite z-score was 2.4 (inactive) in assay [1] and 0.864 in assay [2]. Besides, the z-score in assay [3] was 0.704; in assay [4], -3.85 (inactive); in assay [5] it was -0.729 (inactive); in assay [6] it was -0.63 (inactive).

Regarding `O=C1[C@@H]2[C@@H](CC(COc3ccccc3)=C3[C@@H](CCc4ccccc4)OB(O)C[C@@H]32)C(=O)N1Cc1ccccc1`, the composite z-score was 0.318 (inactive) in assay [1] and 0.387 in assay [2]. The z-score is 1.31 in assay [3], -5.54 (inactive) in assay [4], -0.242 (inactive) in assay [5] and -0.22 (inactive) in assay [6].
